What was measured:
Assay in all cases: PBM binding z-score (relative to random genomic background probes); higher = stronger binding; sequences stand for … in GC…GCGATTGACAGCGTAGAATGAAGG
[1] = test system: FXR:RXRa (NR concentration 270 nM, RXRa partner concentration 90 nM)
Outline: (§1)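 On custom Agilent 4×180K arrays, double-stranded probes with 34-nt variable regions carried direct-repeat seeds, single-nucleotide variants, half-site ablations or random human genomic background. Ligand-free nuclear receptor dimers were applied for 1 h, and binding was read with antibodies against each partner (one per run). Binding z-scores come from regression-normalized fluorescence, with the random background probes as reference.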

[2] = test system: LXRa:RXRa (NR concentration 270 nM, RXRa partner concentration 90 nM)
Outline: as §1

[3] = test system: LXRa homodimer (NR concentration 270 nM)
Outline: as §1

[4] = test system: LXRb:RXRa (NR concentration 270 nM, RXRa partner concentration 90 nM)
Outline: as §1

[5] = test system: LXRb homodimer (NR concentration 270 nM)
Outline: as §1

[6] = test system: PPARa:RXRa (NR concentration 270 nM, RXRa partner concentration 90 nM)
Outline: as §1

[7] = test system: PPARg:RXRa (NR concentration 180 nM, RXRa partner concentration 90 nM)
Outline: as §1

[8] = test system: PPARg:RXRa 270nM:90nM, anti-RXR (NR concentration 270 nM, RXRa partner concentration 90 nM)
Outline: as §1

[9] = test system: PPARg:RXRa 30nM:10nM, anti-RXR (NR concentration 30 nM, RXRa partner concentration 10 nM)
Outline: as §1

[10] = test system: PPARg:RXRa 90nM:30nM, anti-RXR (NR concentration 90 nM, RXRa partner concentration 30 nM)
Outline: as §1

Sequence | PBM binding z-score [1] | PBM binding z-score [2] | PBM binding z-score [3] | PBM binding z-score [4] | PBM binding z-score [5] | PBM binding z-score [6] | PBM binding z-score [7] | PBM binding z-score [8] | PBM binding z-score [9] | PBM binding z-score [10]
TGTCAAAGTTCAAAGTTAACGTAAGTATCCACAC | 6.94 | 6.38 | 5.46 | 4.6 | 2.99 | 5.59 | 8.27 | 7.38 | 5.04 | 7.29
GGTACAGGGTCAAGGCCAGAGTACGCGTATTGAT | 6.7 | 3.85 | 0.0121 | 3.89 | -0.206 | 5.92 | 5.62 | 5.68 | 2.38 | 4.07
TCGAGTAGGTTACCAATGGGGCATTGAGCTTTCT | 0.162 | 1.38 | -0.99 | 0.479 | -1.11 | 0.992 | 0.256 | 1.26 | 1.03 | 1.16
TCTTGTAGATCAGCAGGTTTAGAAAGCTGGCCAA | -0.241 | -0.13 | -0.52 | 0.0239 | -0.59 | 0.117 | -0.901 | 0.915 | 2.13 | 1.23
GATACAGGGTCAGCTAGAGCCCAGAGTATGGAAA | 4.49 | 2.36 | -0.499 | 2.18 | -0.471 | 4.59 | 3.94 | 3.29 | 0.917 | 2.03
CATACAGGGTTAGCTAGGCCAGAGTAGGGACGGC | 0.0541 | 0.22 | -0.431 | -0.176 | -0.302 | 0.689 | 0.625 | 0.647 | -0.0439 | 0.397
TCATATAGGTAATACGGGTGAAAGTCGGCATCTA | 0.703 | 0.697 | 0.104 | 0.839 | 0.196 | 1.79 | 1.31 | 2.56 | 3.81 | 3.07
AGTCAAGGTTCACTAGGTAACGTAAGATTCAGCT | 3.03 | 3.03 | 0.713 | 1.93 | 0.445 | 3.59 | 4.38 | 4.46 | 1.58 | 3.65
CGAACTAGGTCAAGGTCAAAGTCGGTTTGTGCCA | 6.55 | 5.52 | 3.7 | 4.39 | 1.14 | 5.86 | 9.77 | 7.93 | 6.78 | 8.09
CCAGAGAGGTGAGAAGGTAACTCAGCCTCGATTA | 0.595 | 0.597 | -0.207 | 1.02 | -0.739 | 2.17 | 0.83 | 1.36 | 0.216 | 0.457
TCTTGTTGGTCAAAGGTCACACACTCGAAATGCG | 5.68 | 5.8 | 4.46 | 5.63 | 2.85 | 6.46 | 10.7 | 9.31 | 9.15 | 10
CCTGCTAGGTCAATGGTTAGCTAAAGCAGCTCGC | 2.78 | 1.76 | -0.418 | 1.44 | -0.3 | 2.63 | 3.33 | 3.77 | 1.16 | 3.2
ACTTTCGGGTCAACGAGGTTATAGCACGCGTATA | 6.38 | 5.02 | 0.999 | 4.56 | 1.45 | 5.52 | 4.94 | 5.18 | 2.34 | 4.34
CCAGACAGGTTAAAGGTAACTCAGTCTGGTACGC | 1.95 | 1.84 | 0.195 | 1.63 | -0.137 | 3.7 | 4.55 | 4.78 | 3.23 | 5.29
GATACAGGGTCTGCTAGAGGCCAGAGTATGGAAA | -0.351 | -0.359 | -0.605 | -0.772 | -0.649 | -0.759 | 0.108 | -0.444 | -0.281 | -0.382
ACTTACGGGGCAACGAGGTTATAGCACGCGTATA | 0.934 | 0.688 | -0.335 | 1.73 | 0.511 | 2.21 | 1.64 | 1.26 | 0.448 | 1.2
ATAAGTAGGTTATCGGGTCATTCAGTTTGCGCAT | 3.42 | 3.08 | 1.77 | 3.11 | 1.39 | 5.07 | 7.54 | 6.6 | 3.83 | 6.09
TCTTGTAGATCAAAGATTAAGAAAGCCGAAGCCT | 0.277 | 0.499 | -0.302 | 0.245 | -0.0264 | 1.12 | 1.55 | 3.63 | 3.56 | 3.75
TAGCCTAGGTCAGATCGGGCCAGTATCCGCTATA | 2 | 1.05 | -0.375 | 0.765 | -0.472 | 1.69 | 0.405 | 0.707 | -0.351 | -0.0749
TCTCGGAGGAGACGAAAGGTCAGAGCTCGACATC | 2.04 | 2.95 | 1.15 | 2.59 | -0.403 | 3.49 | 3.2 | 5.01 | 3.66 | 4.7
CCTACTGGGCCAAAAAGGTGATTGATGCCGATAA | -0.195 | -0.147 | -0.405 | -0.234 | -0.963 | 0.761 | 0.56 | 0.945 | -0.119 | 0.309
GGAACGAGGGCAACGTTGATAGCATCTGTCGACG | 0.32 | 0.21 | -0.371 | 0.0442 | -0.855 | 1.59 | 1.9 | 1.95 | 0.134 | 1.2
TCTCGGAGGACACGAAGATCAGAGCTTTCCAGAG | 0.203 | -0.201 | -0.688 | -0.685 | -1.08 | 0.0727 | 0.181 | 0.96 | 2.25 | 1.67
AGAACGAGGGCACGCTGAGTGGATAGCAGAGTAG | 0.65 | 0.494 | -0.357 | -0.0395 | -1.03 | 1.77 | 1.99 | 1.64 | 0.26 | 1.29
TCATATAGTTAAATGCTAGGTGAAAGTCCGATCT | 0.982 | 0.66 | 0.335 | 0.729 | 0.331 | 0.834 | 0.464 | 2.11 | 3.69 | 2.89

Sequence | PBM binding z-score [1] | PBM binding z-score [2] | PBM binding z-score [3] | PBM binding z-score [4] | PBM binding z-score [5] | PBM binding z-score [6] | PBM binding z-score [7] | PBM binding z-score [8] | PBM binding z-score [9] | PBM binding z-score [10]
ATACCAAGGTGATCGTGAGGTCGTTGATACTAAC | 1.86 | 1.35 | 0.615 | 1.5 | 0.284 | 1.67 | 0.613 | 0.439 | 0.0505 | 0.47
TCTAGTAGTTGATTAGGGCAACCGAAACAGCGGA | 0.323 | 0.0277 | -0.246 | 0.0544 | -0.448 | 0.658 | 0.17 | 1.41 | 2.74 | 2.06
CCAGACAGGTGAGAAGGTATCTCAGCCTCGATTA | -0.148 | -0.116 | 0.0657 | -0.418 | -0.551 | 0.0664 | 0.278 | -0.0698 | -0.296 | -0.148
TCATATAGGTAATTGCTAGGTGAAAGTCCGATCT | 0.86 | 0.654 | 0.0873 | 0.781 | 0.17 | 1.41 | 0.771 | 2.36 | 3.67 | 3.02
ACTAGCAGGCCAAGTTTGGGTCACTCATACAAAG | 0.242 | 0.317 | -0.104 | 0.786 | -0.557 | 1.28 | 0.573 | 0.501 | -0.211 | -0.146
TCGAGTAGGTTAGTCGGGGCATTCATCCAACATA | 0.0168 | -0.035 | 0.0686 | 0.86 | -0.262 | 0.795 | 0.0659 | 0.755 | 1.55 | 0.83
CGTCCAAGGTCAAGGTTAGTGAAAGAGACTCGAA | 6.97 | 5.24 | 0.37 | 3.88 | 0.41 | 5.63 | 5.02 | 5.18 | 2.08 | 4.2
ACTAGTTAGTCAGCTGAGGTCACACACAATTCGG | 2.63 | 3.5 | 2.52 | 3.72 | 0.931 | 3.87 | 1.72 | 1.98 | 0.769 | 1.49
ATCTCTAAGTAAGACTCAGTTCAGTGAAGAACGC | 0.404 | 0.702 | 0.509 | 0.112 | 0.924 | 0.0114 | -0.0993 | 0.324 | 0.0174 | 0.392
CGAACTAGGTCATTTACAGGACAGTGAATAGTAA | 4.33 | 3.3 | 1.29 | 2.69 | 0.887 | 4.56 | 6.79 | 6.09 | 3.53 | 5.66
CCGACTGGGGCATAGGTTACCATACTCAGTACGA | -0.122 | -0.0807 | -0.232 | 0.581 | -1.1 | 3.58 | 8.18 | 7.34 | 6.9 | 7.37
ATATGTAGGTTATCGGGTCCTTCAGTTTGCGCAT | 0.663 | 0.859 | 0.528 | 0.856 | 0.389 | 3.24 | 5.01 | 4.43 | 1.77 | 3.45
CCGGCTGGGGCATAAGGTTACCATAAGCCAGCCC | -0.0908 | 1.73 | -0.45 | 0.426 | -1.54 | 1.11 | 0.631 | 1.5 | -0.332 | 0.706
TCATATAGGTAACAGGTGAAAGTCGGTGTGGTAA | 0.983 | 1 | 0.422 | 1.24 | 0.411 | 3.53 | 5.3 | 6.22 | 6.28 | 6.73
CAAACTAGGTCACCGGAAGGTCGAAGTCCGCATG | 4.63 | 4.34 | 1.21 | 3.06 | 0.673 | 5.6 | 9.2 | 7.5 | 5.41 | 7.33
TGACTGAGGTTATAAGATCAGGGAACGTTGCAAA | 1.3 | 1.14 | -0.497 | 1.08 | -0.238 | 2.27 | 0.706 | 0.976 | 0.531 | 0.783
CCTTACGGGTCACTCCAGGTTATAGCGTCGGAGT | 5.26 | 7.75 | 1.89 | 5.52 | 0.0674 | 4.65 | 3.13 | 3.94 | 1.17 | 2.7
CATCAAAGTTCAACTAAGGTAACGTAAAGCACGC | 7.36 | 6.82 | 5.03 | 4.54 | 3.07 | 5.03 | 3.96 | 4.67 | 2.12 | 3.32
TCATATAGGTAAAGGTGAGAGTCGAACGATATGA | 0.752 | 0.731 | -0.322 | 1.01 | -0.291 | 2.5 | 3.11 | 4.06 | 4.06 | 3.83
CGTCAAAGTTCAACTATGGTAACGTAAAGCACGC | 6.59 | 6.03 | 3.91 | 4.34 | 2.3 | 4.97 | 4.9 | 5.62 | 2.24 | 4.52
CCTAGTTAGTCAGGAGGTCACACACCGGATATGA | 3.41 | 3.69 | 2.46 | 3.68 | 1.17 | 4.29 | 2.42 | 3.19 | 1.24 | 2.16
TCTGCTAGGTCAACGATGGACAGCTAATCTGCTA | 3.08 | 2.24 | -0.31 | 1.28 | -0.137 | 3.07 | 2.78 | 3.12 | 2.13 | 2.56
TCTTGTAGACCAACAGGAGGTTAAGAAAGATCGA | -0.287 | 1.22 | 0.0855 | 0.717 | -0.453 | 1.15 | 0.068 | 1.3 | 2.69 | 1.81
TCTTGTCGATCAACAGGAGGTTAAGAAAGATCGA | 0.21 | 0.937 | 0.145 | 0.977 | -0.356 | 1.11 | -0.231 | 0.969 | 1.86 | 1.64

— the supplement of paper PMC6555819
